Results published in the supplement of paper PMC9694430.

Tests used:
Experiment in all cases: thermal shift delta Tm vs DMSO control; higher = stronger stabilization (binding)
Conditions in all cases: 12.5 µM; protein concentration 2 µM
[1] = system: LOC_OS02G45750-cb003
Procedure, shortened: (§1)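 Purified, E. coli-expressed rice kinase domain constructs were tested by differential scanning fluorimetry in 96-well plates: 19.5 μl of 2 μM kinase in 100 mM potassium phosphate pH 7.5, 150 mM NaCl, 10% glycerol, 5 × SYPRO Orange, plus compound in DMSO. Fluorescence was read from 25°C to 95°C at 0.05°C/s. Melting temperatures came from Boltzmann fits, and the shift is the triplicate mean relative to protein with DMSO alone.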

[2] = system: LOC_OS02G54510-cb004
Procedure, shortened: as §1

[3] = system: LOC_OS03G04050-cb001
Procedure, shortened: as §1

[4] = system: LOC_OS03G12390-cb001
Procedure, shortened: as §1

[5] = system: LOC_OS03G27990-cb004
Procedure, shortened: as §1

[6] = system: LOC_OS03G50450-cb001
Procedure, shortened: as §1

[7] = system: LOC_OS03G50810-cb003
Procedure, shortened: as §1

[8] = system: LOC_OS04G35114-cb001
Procedure, shortened: as §1

[9] = system: T1, LOC_OS04G38480-cb003
T1 sequence (whole entry): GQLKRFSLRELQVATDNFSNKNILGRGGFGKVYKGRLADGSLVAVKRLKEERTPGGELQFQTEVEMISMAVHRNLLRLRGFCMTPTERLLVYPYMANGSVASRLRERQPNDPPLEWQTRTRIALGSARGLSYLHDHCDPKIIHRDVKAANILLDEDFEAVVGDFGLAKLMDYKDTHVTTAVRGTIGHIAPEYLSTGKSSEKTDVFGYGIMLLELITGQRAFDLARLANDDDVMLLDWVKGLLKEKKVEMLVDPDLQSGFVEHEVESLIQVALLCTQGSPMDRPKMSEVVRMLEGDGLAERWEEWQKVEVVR
Procedure, shortened: as §1

[10] = system: T2, LOC_OS04G41100-cb001
T2 sequence (whole entry): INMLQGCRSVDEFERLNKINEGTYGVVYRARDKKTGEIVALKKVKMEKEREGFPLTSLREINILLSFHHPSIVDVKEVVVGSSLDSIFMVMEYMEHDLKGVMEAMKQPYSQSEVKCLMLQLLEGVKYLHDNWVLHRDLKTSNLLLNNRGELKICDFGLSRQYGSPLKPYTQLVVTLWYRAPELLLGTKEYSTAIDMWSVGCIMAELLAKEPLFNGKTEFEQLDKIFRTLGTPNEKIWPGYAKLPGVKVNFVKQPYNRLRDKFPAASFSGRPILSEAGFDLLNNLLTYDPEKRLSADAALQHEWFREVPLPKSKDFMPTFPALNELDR
Procedure, shortened: as §1

[11] = system: LOC_OS04G57630-cb004
Procedure, shortened: as §1

[12] = system: LOC_OS05G07850-cb002
Procedure, shortened: as §1

[13] = system: LOC_OS05G16824-cb004
Procedure, shortened: as §1

[14] = system: LOC_OS05G28520-cb001
Procedure, shortened: as §1

[15] = system: LOC_OS05G30820-cb001
Procedure, shortened: as §1

[16] = system: LOC_OS05G43570-cb004
Procedure, shortened: as §1

[17] = system: LOC_OS06G16330-cb003
LOC_OS06G16330-cb003, sequence (as listed by the source): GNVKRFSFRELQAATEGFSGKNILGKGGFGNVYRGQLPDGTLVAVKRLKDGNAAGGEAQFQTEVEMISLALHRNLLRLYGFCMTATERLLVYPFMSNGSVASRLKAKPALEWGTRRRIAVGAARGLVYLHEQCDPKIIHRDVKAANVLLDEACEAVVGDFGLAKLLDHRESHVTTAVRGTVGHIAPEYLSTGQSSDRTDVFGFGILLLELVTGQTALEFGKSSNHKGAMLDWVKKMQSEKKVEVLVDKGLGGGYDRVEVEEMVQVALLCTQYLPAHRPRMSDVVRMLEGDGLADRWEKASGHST
Procedure, shortened: as §1

[18] = system: T3, LOC_OS06G22820-cb001
T3 sequence (whole entry): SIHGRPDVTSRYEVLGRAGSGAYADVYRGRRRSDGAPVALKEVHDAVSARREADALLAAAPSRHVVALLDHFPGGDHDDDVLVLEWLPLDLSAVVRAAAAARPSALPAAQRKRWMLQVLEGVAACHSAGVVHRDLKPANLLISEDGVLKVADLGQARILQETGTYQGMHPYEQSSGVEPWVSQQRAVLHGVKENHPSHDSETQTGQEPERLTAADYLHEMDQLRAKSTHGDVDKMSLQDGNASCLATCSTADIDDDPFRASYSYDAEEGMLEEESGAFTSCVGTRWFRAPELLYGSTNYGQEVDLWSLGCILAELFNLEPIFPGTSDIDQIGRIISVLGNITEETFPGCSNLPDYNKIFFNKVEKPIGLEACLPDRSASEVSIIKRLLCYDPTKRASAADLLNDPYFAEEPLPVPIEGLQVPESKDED
Procedure, shortened: as §1

[19] = system: LOC_OS07G06570-cb004
Procedure, shortened: as §1

[20] = system: LOC_OS07G07230-cb001
Procedure, shortened: as §1

Row | SMILES | thermal shift delta Tm [1] [°C] | thermal shift delta Tm [2] [°C] | thermal shift delta Tm [3] [°C] | thermal shift delta Tm [4] [°C] | thermal shift delta Tm [5] [°C] | thermal shift delta Tm [6] [°C] | thermal shift delta Tm [7] [°C] | thermal shift delta Tm [8] [°C] | thermal shift delta Tm [9] [°C] | thermal shift delta Tm [10] [°C] | thermal shift delta Tm [11] [°C] | thermal shift delta Tm [12] [°C] | thermal shift delta Tm [13] [°C] | thermal shift delta Tm [14] [°C] | thermal shift delta Tm [15] [°C] | thermal shift delta Tm [16] [°C] | thermal shift delta Tm [17] [°C] | thermal shift delta Tm [18] [°C] | thermal shift delta Tm [19] [°C] | thermal shift delta Tm [20] [°C]
1 | COc1nccnc1NS(=O)(=O)c1ccc(NC(=O)/C=C/c2ccc([N+](=O)[O-])s2)cc1 [Necrosulfonamide] | -0.78 | 0.22 | 0.43 | -0.66 | 1.32 | -0.09 | 0.29 | 1.14 | 0.24 | -0.12 | -0.33 | -1.15 | -2.3 | -0.14 | 0.41 | 0.39 | -0.03 | 0.79 | 0.22 | 0.63
2 | CCCCNc1ncc(C(=O)NCc2ccc(-n3ccnc3)cc2)c(NC2CCC(O)CC2)n1 (stereo not given) | 12.4 | 0.46 | 0.27 | 2.82 | 5.72 | 1.85 | 4.77 | 9.02 | 2.91 | 0.89 | 3.08 | 11 | 8.45 | 0.43 | 1 | 0.57 | 11.2 | 0.49 | 1.44 | 0.57
3 | CNC(=O)Nc1ccc(-c2nc(N3CC4CCC(C3)O4)c3cnn(C4CCC5(CC4)OCCO5)c3n2)cc1 | 0.68 | 0.19 | 0.28 | 0.26 | 0.16 | 0.34 | -0.43 | 0.16 | 1.69 | 0.57 | 0.62 | 0.66 | -1.09 | 0.58 | 0.69 | 0.65 | -0.11 | 0.61 | 0.67 | 0.15
4 | Nc1nccc(Oc2ccc3c(C(=O)Nc4cccc(C(F)(F)F)c4)cccc3c2)n1 | -1.33 | 0.78 | 0.37 | -0.16 | 0.11 | -0.18 | 0.17 | 0.62 | 1.77 | 0.51 | 0.43 | -1.62 | -1.01 | 0.93 | 0.73 | 0.58 | 0 | 0.99 | 1.61 | 0.15
5 | c1nc2c(NC3CCCCC3)nc(Nc3ccc(N4CCOCC4)cc3)nc2[nH]1 [Reversine] | 8.28 | 4.92 | 0.32 | 9.58 | 5.33 | 9.57 | 5.17 | 6.36 | 3.21 | 0.65 | 3.78 | 12 | 11.7 | 0.53 | 4.07 | 1.11 | 8.57 | 0.3 | 1.48 | 1.02
6 | O=C(NC[C@H](O)CO)c1ccncc1Nc1ccc(I)cc1F | 0.45 | 0.09 | 0.21 | -0.04 | 0.19 | 0.42 | 0.09 | 0.79 | 0 | 0.62 | 0.16 | 0.04 | -2.59 | -0.04 | 0.65 | 0.08 | -0.12 | 0.62 | 0.95 | 0.62
